# Shiga toxin inh: A qHTS for Small Molecule Inhibitors of Shiga Toxin | Vero cells, Shiga toxin protein synthesis inhibition reporter | inhibition, % at 38.7 µM | hit rate 9.2% among 290,000 | AID 2315, 2010; in the data active means inhibition mostly above about 28%, no sharp cut-off; inactive means mostly below about 43%; further: 0% is about no effect
# Pf growth 96h: Primary qHTS for delayed death inhibitors of the malarial parasite plastid, 96 hour incubation; P. falciparum luciferase reporter growth, 96 h; Potency, µM (titrated, usually from 28.7 µM), for the others: top-dose activity change, negative = inhibition, usual class: inhibitors; hit rate 6.9% among 320,000; AID 504834, 2011; further: potency means the concentration at half of the fitted maximal effect; on the % scale 0 is the no-effect control and ±100 the full control effect
#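 Erythrocytes infected with luciferase-expressing P. falciparum were dispensed at 2% hematocrit and 0.05% parasitemia (final), then incubated with compounds 96 hours at 37 C in 5% CO2. Luminescence after detection reagent addition reported growth.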
# Pf growth 48h: Primary qHTS for delayed death inhibitors of the malarial parasite plastid, 48 hour incubation | P. falciparum luciferase growth in erythrocytes, 48 h | AID 504832, 2011 | Potency, µM (series often up to 28.7 µM), for inactives: at the top dose activity change, negative = inhibition, actives largely listed as inhibitors | hit rate 5.9% among 310,000; further: potency means the concentration at half of the fitted maximal effect; on the % scale 0 is the no-effect control and ±100 the full control effect
#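 Here the parasites carry a stable luciferase gene and grow inside erythrocytes in Albumax-based RPMI medium with compound for one erythrocytic cycle. Activity is scored as loss of luminescent signal.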
# CHX counter: Cycloheximide Counterscreen for Small Molecule Inhibitors of Shiga Toxin. cell reporter, cycloheximide protein synthesis inhibition counterscreen. max response, %. hit rate 12% among 300,000. AID 2314, 2010; in the data active means max response mostly above about 13%, no sharp cut-off; inactive means mostly below about 14%; further: read at 38.3 µM for the half of the compounds with a filed dose; 0% is about no effect
# NS1 function inh: qHTS Assay for Inhibitors of Influenza NS1 Protein Function; hit rate 0.4% among 270,000; AID 2326, 2010; Potency, µM (top dose mostly 46.1 µM), without a hit: at the highest dose activity, positive = more growth; calls by dose curve; further: potency means the concentration at half of the fitted maximal effect; actives are rising curves; nearly all actives have a fitted effect of over 50% in size
#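 OD600 was taken as the measure of yeast growth restored by compound in an NS1-expressing S. cerevisiae strain. Cells had been washed out of glucose medium and diluted 1:100 into galactose -URA medium, pH 6.0.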
# * marks the source's active call; other numbers are inactive results; i = inactive; ? = inconclusive; . = not tested or not shown; [ ] = dose if it differs, or a comment. Rows were chosen to be rich in hits. Some 21% of all compounds tested hit in one or more screens of this group. Unless noted, the call rests on the fitted dose curve; in most records, active means well fitted inhibition curve with a large enough effect; inconclusive means small, poorly fitted or top-dose-only effect, or another doubt; inactive means no such curve, though single readings can be large or run the other way.
SMILES,Shiga toxin inh,Pf growth 96h,Pf growth 48h,CHX counter,NS1 function inh
Cc1cc(C)cc(NC(=O)CSc2nnc(CNC(=O)c3ccco3)o2)c1,-13.4,?,7.2%,5.8,-2.2%
O=C(c1ccccc1F)c1cn(Cc2ccc(F)cc2)c2ccccc12,-9.4,7.38µM*,-5.0%,1.1,2.8%
CCCCCCc1cc2cc(C(=O)OCC)c(=O)oc2cc1O,-10.4,1.47µM*,1.65µM*,0.7,-4.0%
CN(C)N1C(N)=C(C#N)C(c2ccc3c(c2)OCO3)C2=C1CCCC2=O (centres undefined),-3.0,-16.8%,?,-2.8,1.6%
COc1ccc([C@@H]2CC(=O)c3c(O)cc(O[C@@H]4O[C@H](CO)[C@@H](O)[C@H](O)[C@H]4OC4O[C@@H](C)[C@H](O)[C@@H](O)[C@H]4O)cc3O2)cc1O (some centres undefined),2.1,.,.,-1.5,.
O=C(C[n+]1cccc2ccccc21)c1ccccc1,25.9,13.1µM*,?,6.0,23.1%
CCOC(=O)c1c(NC(=O)c2cc(C3CC3)on2)sc2c1CCCC2,.,.,.,.,-2.8%
CCOc1ccc(-c2c(C(=O)N/N=C/c3sccc3C)nnn2-c2nonc2N)cc1,-4.3,-19.9%,0.0%,-8.9,-5.7%
COC(=O)c1ccc(NC(=O)C(=O)c2cccn2C)cc1,54.1*,i,307.2%,28.6*,.
Cc1nonc1OCC(C)(COc1nonc1C)NC(=O)c1ccc(Cl)cc1,12.5,4.65µM*,8.28µM*,-3.1,-1.2%
COc1ccc(CNS(=O)(=O)c2ccc(F)c(C(=O)Nc3ccccc3OC)c2)cc1,-10.6,2.33µM*,-5.9%,-3.9,.
Cc1c(NC(=O)CN2c3ccccc3CC2C)c(=O)n(-c2ccccc2)n1C (centres undefined),-3.1,8.7%,11.0%,-2.1,.
O=C(NC(c1cccnc1)C(F)(F)F)c1cc(COc2ccc3c(c2)CCCC3)on1 (centres undefined),99.9*,7.8%,?,46.1*,-36.5%
c1ccc(CSc2ccc(-c3cccnc3)nn2)cc1,98.5*,-14.8%,116.2%,31.6*,.
COc1ccc(OC)c(-n2c(-c3ccc(O)cc3O)n[nH]c2=S)c1,-6.8,0.0131µM*,?,6.4,-6.9%
COCCn1c(=O)[nH]c2cc(C(=O)N3CCN(c4cccc(C(F)(F)F)c4)CC3)ccc2c1=O,-12.9,11.7µM*,?,-6.9,1.9%
COc1ccc(C2=NN(C(=O)CSc3nc(=O)n4cccc(C)c4n3)C(c3ccc(C)cc3)C2)cc1 (centres undefined),.,?,11.7µM*,.,.
CCOC(=O)c1cc2sccc2n1CC(=O)Nc1ccc(OC)cc1OC,-6.4,-1.5%[5.75 µM],?,1.2,-1.9%
CC1CCN(c2nc3ccc(C(=O)O)cc3s2)CC1,-24.2,-12.1%,1.17µM*,-6.9,-189.2%
CCOC(=O)COc1cc([N+](=O)[O-])cc2cccnc12,-19.0,?,-22.4%,-3.8,7.2%
CCCCCc1ccc(OCCC[n+]2ccccc2)c(CCCCC)c1,-12.1,?,1.85µM*,-2.5,-37.7%
NC(N)=Nc1ccc(N=C(N)N)cc1,-5.1,8.28µM*,?,-3.4,3.9%
Cc1ccc2oc(-c3ccc(C)c(NC(=O)Cc4cccs4)c3)nc2c1,8.8,12.2%,51.8%,4.1,0.5%
CCOc1ccc(NC(=O)c2ccc(NC(=O)COC(=O)Cc3ccc(OC)cc3)cc2)cc1,60.2*,42.4%,9.0%,17.6,8.6%
CC1CC(C)CN(CCCNC(=O)c2nn(C)c3c2CS(=O)(=O)c2ccccc2-3)C1 (centres undefined),11.7,113.0%,8.5%,-3.8,-16.0%
SMILES,Shiga toxin inh,Pf growth 96h,Pf growth 48h,CHX counter,NS1 function inh
COc1ccc(N2CCN(C(=O)c3ccc4[nH]c(C)c(C)c4c3)CC2)cc1,-3.4,?,?,-1.1,-91.7%
COc1ccc(CN2CCC(CO)(CCOc3ccccc3)CC2)cc1C,-2.5,4.1%,10.4µM*,7.1,0.8%
CCOc1ccc(C(=O)NCc2ccco2)cc1OCC,20.8,181.4%,0.0%,-1.9,7.9%
CSc1ccccc1OCc1cc(C(=O)N(C)C2CCCc3ccccc32)no1 (centres undefined),50.4*,19.6%,?,34.9,13.5%
COc1ccc(C(=O)N/N=C(\Cc2ncc[nH]2)c2ccccc2)cc1,13.4,?,3.29µM*,4.1,4.5%
CSCCC(=O)N1CCC(n2nccc2NC(=O)CCc2ccccc2)CC1,18.2,23.3%,15.3%,11.4,11.5%
NS(=O)(=O)c1ccc(CCNC(=O)CCc2nc3sc4c(c3c(=O)[nH]2)CCCC4)cc1,.,-16.9%,?,.,.
NS(=O)(=O)c1ccc(CCNC(=O)C2Cc3ccccc3CN2C(=O)c2ccco2)cc1 (centres undefined),-8.1,-1.2%,.,-2.4,0.0%

# Screens: PubChem BioAssay, National Center for Advancing Translational Sciences (NCATS)
